The panel holds about 83,000 compounds, 20% with a hit somewhere; the sample as a whole holds those more often.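 Compound tested at a single concentration for 48 hours in 96-well plates; a percent growth value below 10 was scored as active.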 A number with no mark means an inactive call. The source made the active and inactive calls.

One test deals with HOP-92 NSCLC. Briefly: NCI-60 one-dose screen, 48 h (100 = growth as untreated, 0 = no growth, -100 = all killed). The note with it: 10 µM unless noted.
For `C#CC[C@H](N)C(=O)O`, the growth is 87.3% [20 µM].
Same read-out and setting: then `O=C(Oc1ccc([N+](=O)[O-])cc1)c1ccc(CBr)cc1`, with 88.5%.
As to `OC(CBr)c1ccnc2ccccc12` (centres undefined), the growth was 89.3%.
Still for that read-out and setting: the figure for `CCCNCC(=O)Nc1ccc(C(=O)OC(C)(C)CC)cc1` is 74.4%; for `CC(=O)c1cc2c(o1)C(=O)c1ccccc1C2=O` it is -9.05% (active); for `CS(=O)(=O)c1ccc(-c2[nH]c3ccc(F)cc3c2/C=N/NC(N)=S)cc1` it is 55.8%.
On to `CC(C)c1ccc(C(=O)OC(=O)c2ccc(C(C)C)cc2)cc1`, for which the growth was 87.8%.
Consider `N=C(N)c1ccc(-c2ccc(-c3ccc(Cl)c(Cl)c3)o2)nc1`, for which the growth was 84.6%.
In the case of `N#C/C=C(\c1ccc([N+](=O)[O-])cc1)n1nnc2cc(Cl)c(Cl)cc21`, the growth is 45.2%.
On the same count and under the same terms, the figure for `CS(=O)(=O)c1ccc(-c2nc3cc(Cl)ccc3n2CC(=O)NO)cc1` is 98%.
The same measure, in the same setting: then `CC(=O)Nc1cccc(C2=CC(c3ccc(C)cc3)n3ncnc3N2)c1` (centres undefined), with 77.7%.
Same read-out and setting: then `CCn1c(Sc2nnc(NC(=O)CCN3CCCC3)s2)nc2c1c(=O)n(C)c(=O)n2C`, with 107%; and `N#Cc1c(NC(=O)c2cccc(C(F)(F)F)c2)sc2c1CCC(=O)C2`, with -28.5% (active).
For `CC(C)(C)c1ccc(C(=O)Nc2sc3c(c2C(N)=O)CCC(=O)C3)cc1`, the growth is -22.7% (active).
On the same count and under the same terms, the figure for `CCOC(=O)c1c(C)nc2c(c1N)/C(=C/c1cc(OC)c(OC)c(OC)c1)C(=O)N2c1ccc(OC)cc1` is 40.7%; for `Nc1nc(Nc2ccc(Cl)cc2)nn1S(=O)(=O)c1ccc(-c2ccc(F)cc2)cc1` it is 75.7%; for `CCNCCNc1cc(-c2ccc(C(F)(F)F)cc2)c(C#N)c2nc3cc(Cl)c(Cl)cc3n12` it is -83.5% (active).
On the same count and under the same terms, the figure for `C=CCN1C(=O)[C@]2(SC1=S)[C@H](c1cccc(Cl)c1)CN(C)[C@]21C(=O)NC2C=CC(Cl)=C[C@H]21` (some centres undefined) is -6.48% (active); for `O=C(/C=C/C12c3ccccc3C(c3ccccc31)C1C(=O)N(c3ccccc3)C(=O)C12)c1ccccc1` (centres undefined) it is -6.42% (active); for `O=S(=O)(Nc1ccsc1-c1nc(-c2ccccc2)no1)c1cc(Cl)cc(Cl)c1` it is 83.5%.
For `CNC1(C#N)CCN(Cc2ccccc2)CC1`, the growth is 85.1%.
Take `COc1cc2cc(Oc3ccc(NC(=O)Nc4cc(C(F)(F)F)cc(C(F)(F)F)c4)cc3)c(C)nc2cc1OCCN1CCCCC1`: the growth is 42.2%.
Regarding `CC(C)n1nc(C#Cc2cccc3cc(-c4cccc(C(F)(F)F)c4)ncc23)c2c(N)ncnc21`, the growth was 78%.
On the same count and under the same terms, then `N[C@@H]1CCC[C@H]1NCCCCN1C(=O)c2cccc3cccc(c23)C1=O`, with 48%.
`CCN(CC)CCOC(=O)N1c2ccccc2Sc2ccccc21`: the growth was 73.1%.

In the next test the test system is NCI-H522 lung. Described as above. The note with it: 10 µM unless noted.
As to `C=C(C)[C@@H]1CC[C@]2(CNCCO)CC[C@]3(C)[C@H](CC[C@@H]4[C@@]5(C)CCC(N)[C@@](C)(CO)[C@@H]5CC[C@]43C)[C@@H]12` (some centres undefined), the growth is -77.2% (active).
Regarding `O=S(=O)(NCCNc1cc(-c2c(-c3cccc(O)c3)nc3sccn23)ccn1)c1ccc(Cl)cc1`, the growth is 66.1%.
Same read-out and setting: the figure for `CC(C)(C)Nc1c(-c2c3ccccc3cc3ccccc23)nc2ccccn12` is 59.1%; for `CN(C)CCOC(=O)Nc1ccc(Cl)cc1` it is 64.9%; for `CCOc1ccc(-c2nc3ccc(-c4nc5ccc(N6CCN(C)CC6)cc5[nH]4)cc3[nH]2)cc1OCC` it is -18.2% (active).
On to `N[C@H]1CCC[C@@H]1NCCCCN1C(=O)c2cccc3cccc(c23)C1=O`, for which the growth was 57.1%.
Same read-out and setting: the figure for `COc1ccc(/C=C(\C#N)n2nnc3cc(F)c(F)cc32)c(OC)c1OC` is 51.4%; for `COc1cc2ccccc2cc1C(=O)NC(=S)Nc1ccc(-c2nc3ccccc3[nH]2)cc1` it is 89.6%; for `Cc1ccc(/C=C(\C#N)n2nnc3cc(Cl)c(Cl)cc32)cc1` it is 17.3%.
The same measure, in the same setting: then `CC(C)(O)c1cccc(F)c1`, with 99.6%; and `O=C1Nc2ccc(Cl)cc2/C1=N/N=C/c1c[nH]c2ccccc12`, with 73.2%.
`N#Cc1c(-c2ccccc2)nc(SCC2CO2)nc1N1CCOCC1` (centres undefined): the growth is 57.9%.
Same read-out and setting: the figure for `COc1cc2c(cc1OC)-c1ccc3cc4c(cc3c1N(CCCN(C)C)C2)OCO4` is 19.5%.
Still for that read-out and setting: the figure for `C=C1C(=O)O[C@H]2[C@H]1CC/C(Cn1cc(CNCCc3c[nH]c4ccc(Cl)cc34)nn1)=C\CC[C@@]1(C)O[C@@H]21` is -91% (active).
Still for that read-out and setting: the figure for `C#CC[C@H](N)C(=O)O` is 89.2% [20 µM]; for `O=C(Oc1ccc([N+](=O)[O-])cc1)c1ccc(CBr)cc1` it is -21.2% (active).
Turning to `OC(CBr)c1ccnc2ccccc12` (centres undefined), the growth is 71.8%.
The same measure, in the same setting: the figure for `CCCNCC(=O)Nc1ccc(C(=O)OC(C)(C)CC)cc1` is 66.6%; for `CC(=O)c1cc2c(o1)C(=O)c1ccccc1C2=O` it is -56.8% (active).
On the same count and under the same terms, then `CS(=O)(=O)c1ccc(-c2[nH]c3ccc(F)cc3c2/C=N/NC(N)=S)cc1`, with 5.14% (active); and `CC(C)c1ccc(C(=O)OC(=O)c2ccc(C(C)C)cc2)cc1`, with 85.3%.
On the same count and under the same terms, then `N=C(N)c1ccc(-c2ccc(-c3ccc(Cl)c(Cl)c3)o2)nc1`, with 78.2%; and `N#C/C=C(\c1ccc([N+](=O)[O-])cc1)n1nnc2cc(Cl)c(Cl)cc21`, with 2.18% (active); and `CS(=O)(=O)c1ccc(-c2nc3cc(Cl)ccc3n2CC(=O)NO)cc1`, with 86.3%.
For `CC(=O)Nc1cccc(C2=CC(c3ccc(C)cc3)n3ncnc3N2)c1` (centres undefined), the growth was 94.8%.
For the compound `CCn1c(Sc2nnc(NC(=O)CCN3CCCC3)s2)nc2c1c(=O)n(C)c(=O)n2C`, the growth was 86.8%.
Consider `N#Cc1c(NC(=O)c2cccc(C(F)(F)F)c2)sc2c1CCC(=O)C2`, for which the growth is -15.2% (active).
The same measure, in the same setting: the figure for `CC(C)(C)c1ccc(C(=O)Nc2sc3c(c2C(N)=O)CCC(=O)C3)cc1` is -10.2% (active).
On the same count and under the same terms, then `CCOC(=O)c1c(C)nc2c(c1N)/C(=C/c1cc(OC)c(OC)c(OC)c1)C(=O)N2c1ccc(OC)cc1`, with 50.4%.
On the same count and under the same terms, the figure for `Nc1nc(Nc2ccc(Cl)cc2)nn1S(=O)(=O)c1ccc(-c2ccc(F)cc2)cc1` is 75.3%; for `CCNCCNc1cc(-c2ccc(C(F)(F)F)cc2)c(C#N)c2nc3cc(Cl)c(Cl)cc3n12` it is -73.3% (active); for `C=CCN1C(=O)[C@]2(SC1=S)[C@H](c1cccc(Cl)c1)CN(C)[C@]21C(=O)NC2C=CC(Cl)=C[C@H]21` (some centres undefined) it is 41.3%.
Take `O=C(/C=C/C12c3ccccc3C(c3ccccc31)C1C(=O)N(c3ccccc3)C(=O)C12)c1ccccc1` (centres undefined): the growth was 16.7%.
The same measure, in the same setting: then `O=S(=O)(Nc1ccsc1-c1nc(-c2ccccc2)no1)c1cc(Cl)cc(Cl)c1`, with 77.3%; and `CNC1(C#N)CCN(Cc2ccccc2)CC1`, with 90.1%.
On to `COc1cc2cc(Oc3ccc(NC(=O)Nc4cc(C(F)(F)F)cc(C(F)(F)F)c4)cc3)c(C)nc2cc1OCCN1CCCCC1`, for which the growth was -53% (active).
Still for that read-out and setting: the figure for `CC(C)n1nc(C#Cc2cccc3cc(-c4cccc(C(F)(F)F)c4)ncc23)c2c(N)ncnc21` is 43.7%; for `N[C@@H]1CCC[C@H]1NCCCCN1C(=O)c2cccc3cccc(c23)C1=O` it is 65.8%; for `CCN(CC)CCOC(=O)N1c2ccccc2Sc2ccccc21` it is 68.7%.

Source of the values: PubChem BioAssay (NCI).
